Records with an inconclusive call do not appear. Activity calls are given as the source filed them. Unless noted, calls follow the shape of the dose curve; as a rule, active = well fitted curve in the direction sought with a large enough effect; inconclusive = small, poorly fitted or top-dose-only effect, or another doubt; inactive = no such curve, though single readings can be large; an effect the other way counts as inactive or inconclusive.
Experiments:
[1] = target: Lysosomal acid glucosylceramidase (Homo sapiens) (UniProt P04062); assay: Glucocerebrosidase-p2 (AID 348; in the data active = potency below about 10 µM; also: potency is read from the fitted curve at half-maximal effect); conditions: purified GBA, blue fluorogenic substrate, 40 min
Chain of Lysosomal acid glucosylceramidase (Homo sapiens) (P04062 whole entry, looked up): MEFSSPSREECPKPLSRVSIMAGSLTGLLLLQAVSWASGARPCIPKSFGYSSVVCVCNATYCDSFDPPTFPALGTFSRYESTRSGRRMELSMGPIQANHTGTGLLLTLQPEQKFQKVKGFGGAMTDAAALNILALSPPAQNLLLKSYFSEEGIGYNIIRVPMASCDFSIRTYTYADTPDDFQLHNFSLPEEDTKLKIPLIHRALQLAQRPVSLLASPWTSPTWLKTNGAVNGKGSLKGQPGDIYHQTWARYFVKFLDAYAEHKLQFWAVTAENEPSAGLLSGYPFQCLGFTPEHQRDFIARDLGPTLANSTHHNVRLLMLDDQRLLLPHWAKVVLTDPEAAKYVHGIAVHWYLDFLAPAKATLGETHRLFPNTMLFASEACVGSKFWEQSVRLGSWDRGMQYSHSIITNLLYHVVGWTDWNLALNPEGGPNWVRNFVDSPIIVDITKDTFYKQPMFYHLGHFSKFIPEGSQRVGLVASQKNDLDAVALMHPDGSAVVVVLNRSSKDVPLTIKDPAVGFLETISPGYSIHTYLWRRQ
In short: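 Normal human glucocerebrosidase (0.2 nM) with blue fluorogenic substrate (80 uM final) in citrate/phosphate pH 5.9 with 10mM sodium taurocholate, 0.01% tween-20; 40 min RT, NaOH/glycine stop; fluorescence Ex 365/Em 440; AC50 from a titration from 0.6 nM upwards.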

[2] = AP1 Signaling Pathway (AID 357; active = well fitted curve in either direction with a large enough effect, not every such curve was filed as active;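 also: ME-180 reporter cells stimulated with EGF at its EC50 level; % is scaled to controls: 0 for no effect and ±100 for the full control effect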); conditions: ME-180 AP-1-bla reporter, EGF-induced, beta-lactamase ratio, 5 h; at 7.69 µM (top of the series) unless noted
In short: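 Read-out was the 460nm/530nm emission ratio (excitation 405nm) after CCF4 loading for 2.5 hours at room temperature. Cells carried an AP-1-driven beta-lactamase reporter, were stimulated with EC50 EGF plus compound for 5 hours, and AC50 values came from titrations.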

[3] = target: Cytochrome P450 1A2 (Homo sapiens) (UniProt P05177); assay: p450-cyp1a2 (AID 410; calls by dose curve; also: potency is read from the fitted curve at half-maximal effect); conditions: recombinant CYP1A2, luciferin-ME demethylation, luminescence; series mostly up to 57 µM
Chain of Cytochrome P450 1A2 (Homo sapiens) (P05177 whole entry, looked up): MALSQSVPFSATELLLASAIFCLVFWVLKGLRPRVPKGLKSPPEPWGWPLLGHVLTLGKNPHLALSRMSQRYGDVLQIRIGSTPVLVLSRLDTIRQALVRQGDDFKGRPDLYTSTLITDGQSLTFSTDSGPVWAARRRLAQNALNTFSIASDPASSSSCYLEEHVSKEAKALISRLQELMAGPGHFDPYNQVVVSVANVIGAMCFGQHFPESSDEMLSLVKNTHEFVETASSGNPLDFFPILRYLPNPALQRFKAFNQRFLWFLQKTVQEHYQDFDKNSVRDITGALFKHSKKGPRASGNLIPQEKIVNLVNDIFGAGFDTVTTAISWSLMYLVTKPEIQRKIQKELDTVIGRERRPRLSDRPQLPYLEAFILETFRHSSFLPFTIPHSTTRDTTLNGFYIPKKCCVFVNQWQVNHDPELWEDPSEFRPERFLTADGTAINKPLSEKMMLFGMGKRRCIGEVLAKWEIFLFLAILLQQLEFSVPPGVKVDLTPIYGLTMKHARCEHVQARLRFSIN
In short: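 O-Demethylation of luciferin 6' methyl ether by human CYP1A2 is monitored as luciferase luminescence. Substrate sits at Km (100uM); enzyme is 20nM. Values are scaled to 57 uM furafylline as maximal inhibition.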

[4] = NFAT Signaling Pathway (AID 444; active = well fitted curve in either direction with a large enough effect, not every such curve was filed as active;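 also: carbachol stimulus at about its EC50 of 1 µM final; % is scaled to controls: 0 for no effect and ±100 for the full control effect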); conditions: Jurkat NFAT-bla M1, carbachol, beta-lactamase ratio, 5 h; at 7.69 µM (top of the series) unless noted
In short: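 Read-out: CCF4 FRET ratio (460 nm/530 nm) after 1 h RT dye loading, used for %activity and AC50 from titration series. Cells: Jurkat NFAT-β-lactamase/M1 line, treated with compound plus 1 uM carbachol for 5 h, 37 °C.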

[5] = Stat Signaling Pathway (AID 446; active = well fitted curve in either direction with a large enough effect, not every such curve was filed as active;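 also: ME-180 cervical cancer cells given 40 pM IL-6 alongside compound; SIE-controlled beta-lactamase reporter measured as 460/530 nm FRET emission ratio; % is scaled to controls: 0 for no effect and ±100 for the full control effect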); conditions: ME-180 SIE beta-lactamase reporter, IL-6 stimulated, 5 h; at 7.69 µM (top of the series) unless noted
In short: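 Overnight-plated ME-180 cells bearing a STAT Inducible Element beta-lactamase reporter; 5 h co-exposure to compound and 40 pM IL-6; values normalized to 300 pM IL-6 and 125 nM JAK inhibitor controls.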

[6] = target: Glucocorticoid receptor (Homo sapiens) (UniProt P04150); assay: GR-GFP Redistribution (AID 450;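 active = compounds whose dose series gives a full or clear partial fitted curve of increased nuclear translocation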; also: potency is read from the fitted curve at half-maximal effect); conditions: U2OS GR-GFP nuclear translocation, laser cytometry, 2 h
Chain of Glucocorticoid receptor (Homo sapiens) (P04150 whole entry, looked up, the tested form may be a part): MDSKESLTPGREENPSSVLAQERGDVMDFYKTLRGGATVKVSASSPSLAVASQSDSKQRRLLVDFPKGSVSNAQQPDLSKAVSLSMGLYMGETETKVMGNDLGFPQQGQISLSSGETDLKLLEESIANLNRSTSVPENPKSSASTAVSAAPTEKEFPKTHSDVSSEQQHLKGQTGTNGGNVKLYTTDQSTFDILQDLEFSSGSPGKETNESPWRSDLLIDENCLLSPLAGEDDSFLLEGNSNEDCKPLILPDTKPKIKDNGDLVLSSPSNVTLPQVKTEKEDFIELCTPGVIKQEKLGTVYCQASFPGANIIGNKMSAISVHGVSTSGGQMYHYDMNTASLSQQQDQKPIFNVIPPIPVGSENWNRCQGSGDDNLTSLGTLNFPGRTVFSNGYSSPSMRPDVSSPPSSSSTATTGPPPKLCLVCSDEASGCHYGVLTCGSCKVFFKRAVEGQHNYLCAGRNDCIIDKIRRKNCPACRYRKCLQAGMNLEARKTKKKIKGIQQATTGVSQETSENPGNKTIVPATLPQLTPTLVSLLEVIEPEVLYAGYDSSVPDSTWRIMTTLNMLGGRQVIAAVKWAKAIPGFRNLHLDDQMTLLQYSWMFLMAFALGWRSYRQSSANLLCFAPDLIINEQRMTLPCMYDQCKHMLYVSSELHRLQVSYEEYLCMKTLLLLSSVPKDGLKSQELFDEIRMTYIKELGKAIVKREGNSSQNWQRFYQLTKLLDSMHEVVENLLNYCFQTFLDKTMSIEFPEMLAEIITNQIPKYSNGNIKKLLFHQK

[7] = target: Glucocorticoid receptor (Homo sapiens) (UniProt P04150); assay: GR-EFC Redistribution (AID 451; calls by dose curve; also: potency is read from the fitted curve at half-maximal effect); conditions: CHO-K1 GR-EFC translocation, beta-gal luminescence, 2 h
In short: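 Translocation of GR-ED fusion to nuclear EA restores b-gal, read by luminescence after 1 h room-temperature detection. Engineered CHO-K1 biosensor cells, 1,000/well, exposed 2 h at 37 C to titrations up to 46 uM final.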

[8] = target: Mitogen-activated protein kinase 10 (Mus musculus) (UniProt Q61831); assay: JNK3 AlphaScreen Assay (AID 530; active = well fitted curve in either direction with a large enough effect, not every such curve was filed as active;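 also: kinase came from lysate of stimulated human HepG2 cells; signal reports phosphorylation of biotinylated GST-cJun 1-79 at Ser73 with 10 µM ATP; % is scaled to controls: 0 for no effect and ±100 for the full control effect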); conditions: JNK3 lysate, c-Jun phosphorylation; series mostly up to 57.1 µM
In short: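 qHTS titrations with 15 min compound pre-incubation before adding ATP (10 uM final). Read-out: AlphaScreen of Ser73-phosphorylated biotin-GST-cJun using HepG2 lysate JNK3 activated by IL-1β and TNFα.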

[9] = target: 3',5'-cyclic-AMP phosphodiesterase 4B (Homo sapiens) (UniProt Q07343); assay: qHTS Assay for Inhibitors of PDE-IV (AID 607; active = well fitted activation curve with a large enough effect in the main read-out, with a control signal flat, not every such curve was filed as active; also: % of control where 0% means no effect); conditions: HEK293 ACTOne CNG channel cells, membrane potential fluorescence; series mostly up to 22.9 µM
Chain of 3',5'-cyclic-AMP phosphodiesterase 4B (Homo sapiens) (Q07343 whole entry, looked up): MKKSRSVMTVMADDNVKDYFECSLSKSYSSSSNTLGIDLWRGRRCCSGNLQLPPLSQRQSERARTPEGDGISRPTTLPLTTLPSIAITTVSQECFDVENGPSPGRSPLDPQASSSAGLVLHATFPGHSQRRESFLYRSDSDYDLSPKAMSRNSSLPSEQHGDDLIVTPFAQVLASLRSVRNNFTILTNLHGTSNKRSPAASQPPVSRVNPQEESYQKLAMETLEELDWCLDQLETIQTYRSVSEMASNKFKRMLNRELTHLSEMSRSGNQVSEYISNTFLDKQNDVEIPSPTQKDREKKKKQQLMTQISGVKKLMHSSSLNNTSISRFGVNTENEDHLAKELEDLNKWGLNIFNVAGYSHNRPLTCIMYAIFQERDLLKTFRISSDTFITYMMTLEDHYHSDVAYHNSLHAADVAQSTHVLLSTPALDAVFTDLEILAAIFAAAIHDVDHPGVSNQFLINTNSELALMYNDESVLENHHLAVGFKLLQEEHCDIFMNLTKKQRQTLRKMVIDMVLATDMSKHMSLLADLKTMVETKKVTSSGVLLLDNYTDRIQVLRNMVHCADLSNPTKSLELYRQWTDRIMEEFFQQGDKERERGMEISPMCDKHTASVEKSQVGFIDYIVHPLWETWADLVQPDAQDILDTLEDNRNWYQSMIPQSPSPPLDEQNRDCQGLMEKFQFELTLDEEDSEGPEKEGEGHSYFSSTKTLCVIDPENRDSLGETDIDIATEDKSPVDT
In short: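 Live HEK293 cells with a modified cyclic nucleotide-gated (CNG) channel report intracellular cAMP via membrane-potential dye fluorescence (ex 535/em 590 nm). Endogenous PDE-IV was targeted. Compounds were tested at up to 22.9 uM final; RO 20-1724 100 uM served as control.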

[10] = target: Cytochrome P450 3A4 (Homo sapiens) (UniProt P08684); assay: qHTS Assay for Inhibitors and Substrates of Cytochrome P450 3A4 (AID 884); conditions: recombinant CYP3A4, Luciferin-PPXE luminescence; series mostly up to 57.1 µM; also: % is scaled to controls: 0 for no effect and ±100 for the full control effect; nearly all actives have a fitted effect of over 50% in size
Chain of Cytochrome P450 3A4 (Homo sapiens) (P08684 whole entry, looked up): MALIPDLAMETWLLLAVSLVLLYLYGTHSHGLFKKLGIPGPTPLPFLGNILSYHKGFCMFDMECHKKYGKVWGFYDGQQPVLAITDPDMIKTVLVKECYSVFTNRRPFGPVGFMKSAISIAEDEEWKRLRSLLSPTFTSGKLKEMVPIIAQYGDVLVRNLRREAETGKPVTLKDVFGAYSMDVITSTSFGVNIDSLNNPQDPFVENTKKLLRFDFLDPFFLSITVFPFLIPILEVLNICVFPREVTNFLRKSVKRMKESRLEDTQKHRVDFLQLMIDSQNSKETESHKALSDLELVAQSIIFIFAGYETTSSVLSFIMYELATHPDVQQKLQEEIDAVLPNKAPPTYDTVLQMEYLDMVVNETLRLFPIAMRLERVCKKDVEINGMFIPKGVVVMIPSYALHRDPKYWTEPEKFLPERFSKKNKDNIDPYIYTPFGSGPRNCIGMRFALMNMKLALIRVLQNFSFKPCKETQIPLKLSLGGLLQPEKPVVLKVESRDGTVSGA
In short: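 Luminescent readout of luciferin produced by CYP3A4 (20 nM) dealkylation of Luciferin-PPXE, 25 uM (its KM). NADPH-driven reaction ran 60 min at RT after 10 min compound preincubation; data scaled to 57 uM ketoconazole as 100% inhibition.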

[11] = Confirmation and Secondary Assay for Modulators of Hemoglobin Beta Chain Splicing at IVS2 654 locus (AID 910); conditions: HeLa EGFP-654 splicing reporter, GFP fluorescence, 48 h; series mostly up to 38.3 µM;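 also: HeLa cells stably carrying EGFP split by mutant beta-globin IVS2-654 intron; per-well total GFP intensity by laser scanning cytometry after 2-day treatment; % of control where 0% means no effect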
In short: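 Readout: per-well total peak green fluorescence (488 nm ex, 500–520 nm em) from objects 5–250 µm, reflecting correct splicing of an EGFP-654 reporter. Compounds were applied for 2 days at 37 °C to overnight-plated HeLa EGFP-654 cells; controls were DMSO and 500 nM IVS2-654 PNA.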

[12] = Confirmation and Secondary Assay for Modulators of Hemoglobin Beta Chain Splicing at IVS2 705 locus (AID 930); conditions: HeLa EGFP-705 splicing reporter, GFP fluorescence, 48 h; series mostly up to 38.3 µM;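 also: HeLa cells stably expressing the EGFP-705 splicing reporter; GFP fluorescence per well restored by corrected splicing of the IVS2-705 intron in EGFP; % of control where 0% means no effect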
In short: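 Per-well GFP, captured at 1 x 8 µm resolution with 488 nm excitation, served as the read-out for HeLa EGFP-705 cells incubated 2 days with test compound versus DMSO.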

[13] = qHTS Assay for Lipid Storage Modulators (AID 1519; calls by dose curve); conditions: Drosophila S3 cells, BODIPY lipid droplet/cell ratio, laser cytometry, cells loaded with oleic acid; for activity change, negative = inhibition: at 57.5 µM (top of the series)
In short: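 Cells seeded at 5,000 per well were treated with compounds over a concentration series and loaded with oleic acid (400 uM, as added). Lipid droplet fluorescence (488 nm excitation, 500-530 nm channel) was read by laser-scanning cytometry and normalized to 20 uM Triacsin C.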

[14] = target: Ubiquitin carboxyl-terminal hydrolase 1 (Homo sapiens) (UniProt O94782); assay: Inhibitors of USP1/UAF1: Pilot qHTS (AID 504865); conditions: purified USP1/UAF1, Ub-rhodamine cleavage fluorescence; series mostly up to 54.9 µM;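 also: rhodamine fluorescence freed from ubiquitin-rhodamine substrate followed over time; top concentration of the series differs between compounds; % is scaled to controls: 0 for no effect and ±100 for the full control effect; nearly all actives have a fitted effect of over 35% in size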
Chain of Ubiquitin carboxyl-terminal hydrolase 1 (Homo sapiens) (O94782 whole entry, looked up): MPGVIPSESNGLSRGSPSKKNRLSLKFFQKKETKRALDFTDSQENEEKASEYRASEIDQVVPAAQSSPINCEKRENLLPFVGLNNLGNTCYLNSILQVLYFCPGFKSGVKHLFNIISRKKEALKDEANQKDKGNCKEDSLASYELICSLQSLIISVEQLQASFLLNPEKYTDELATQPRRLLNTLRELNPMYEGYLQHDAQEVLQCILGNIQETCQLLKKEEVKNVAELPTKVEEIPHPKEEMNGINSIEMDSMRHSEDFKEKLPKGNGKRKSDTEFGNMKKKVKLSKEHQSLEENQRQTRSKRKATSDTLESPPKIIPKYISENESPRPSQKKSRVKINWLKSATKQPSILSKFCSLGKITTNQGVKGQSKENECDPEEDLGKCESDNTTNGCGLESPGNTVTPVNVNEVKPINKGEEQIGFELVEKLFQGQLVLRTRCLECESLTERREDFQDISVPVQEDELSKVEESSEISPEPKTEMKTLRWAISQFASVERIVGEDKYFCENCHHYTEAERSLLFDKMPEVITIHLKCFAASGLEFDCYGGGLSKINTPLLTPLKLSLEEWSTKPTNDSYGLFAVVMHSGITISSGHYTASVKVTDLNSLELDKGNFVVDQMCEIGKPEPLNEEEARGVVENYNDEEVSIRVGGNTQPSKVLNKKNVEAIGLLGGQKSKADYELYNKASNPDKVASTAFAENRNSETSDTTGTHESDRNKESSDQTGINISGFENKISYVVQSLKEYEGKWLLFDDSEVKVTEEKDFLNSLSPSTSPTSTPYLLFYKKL
In short: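 In 50mM HEPES pH 7.8 containing 0.5mM EDTA, 1mM TCEP, 0.1 mg/ml BSA and 0.01% Tween-20, 1nM USP1/UAF1 is exposed to compound for 15 min, then Ub-Rho (150nM final) is added and fluorescence is read over time.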

[15] = Primary qHTS for small molecule stabilizers of the endoplasmic reticulum resident proteome: Secreted ER Calcium Modulated Protein (SERCaMP) assay (AID 1508630); conditions: SH-SY5Y GLuc-SERCaMP (Gaussia luciferase released on ER calcium loss) secretion, thapsigargin, luminescence; series mostly up to 38.4 µM; also: % is scaled to controls: 0 for no effect and ±100 for the full control effect
In short: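 The SH-SY5Y reporter protocol was run at 3 concentrations up to 38.3 uM (primary) or 11 concentrations (follow-up): 16 h compound, 100 nM thapsigargin for 4 h, then extracellular luciferase luminescence.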

[16] = target: Cytochrome P450 3A4 (Homo sapiens) (UniProt P08684); assay: qHTS Assay for Activators of Cytochrome P450 3A4 (AID 885); conditions: recombinant CYP3A4, Luciferin-PPXE luminescence, 60 min; series mostly up to 57.1 µM; also: nearly all actives have a fitted effect of over 65% in size
In short: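 Using 20nM recombinant human CYP3A4 in potassium phosphate (200mM), substrate Luciferin-PPXE at 25uM, luminescent luciferin detection followed a 60-min RT NADPH reaction; data scaled to 57 uM ketoconazole.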

[17] = qHTS Assay for Identification of Small Molecule Agonists for Hypoxia Response Element Signaling Pathway (AID 914; active = well fitted activation curve with a large enough effect in the signal ratio, with a control signal flat, not every such curve was filed as active; the % refers to the signal ratio; also: % of control where 0% means no effect); conditions: ME-180 (cervical carcinoma) HRE-bla reporter, beta-lactamase ratio, CoCl2, 17 h; activation: stronger effect = higher value
In short: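 In Opti-MEM containing 0.5% dialyzed FBS and 10 mM HEPES, ME-180 HRE-bla cells received a compound titration and EC50 CoCl2. They were incubated 17 hours, then CCF4-loaded 2.5 hours at room temperature before ratio reading.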

[18] = measured here: cell count channel max response
[19] = measured here: lipid channel max response

| Structure (SMILES) | Potency [1] | activity change, negative = inhibition [2] | Potency [3] | activity change, negative = inhibition [4] | activity, negative = inhibition [5] | Potency [6] | Potency [7] | outcome [8] | Potency [9] | Potency [10] | outcome [11] | outcome [12] | activity change, negative = inhibition [13] | max response [13, 18] | max response [13, 19] | Potency [14] | Potency [15] | Potency [16] | activation [17] |
| --- | --- | --- | --- | --- | --- | --- | --- | --- | --- | --- | --- | --- | --- | --- | --- | --- | --- | --- | --- |
| COc1ccccc1-c1cncnc1-n1ccnc1 | > 11.4 µM (inactive) | -7.86% (inactive) | 12.6 µM (active) | 1.61% (inactive) | 10.2% (inactive) | > 46 µM (inactive) | > 46 µM (inactive) | inactive | inactive | inactive | inactive | inactive | 7.28% (inactive) | 19.4% | 28.5% | inactive | inactive |  |  |
| c1cncc(CNc2cc(-c3ccc4c(c3)OCO4)ncn2)c1 | > 11.4 µM (inactive) | -7.3% (inactive) | 0.251 µM (active) | 11.5% (inactive) | 3.19% (inactive) | > 46 µM (inactive) | > 46 µM (inactive) | inactive | inactive |  | inactive | inactive | 11.7% (inactive) | 14% | 18.9% | inactive | inactive |  |  |
| Cc1cnc(CNc2ncncc2-c2ccc(C(=O)N(C)C)cc2)cn1 | > 11.4 µM (inactive) | 5.94% (inactive) | 20 µM (active) | 2.85% (inactive) | 9.42% (inactive) | > 46 µM (inactive) | > 46 µM (inactive) | inactive | inactive |  | inactive | inactive | 10.8% (inactive) | 16% | 28.5% | inactive | inactive | inactive | 0.757% (inactive) |
